The assay deals with T1, SPIC (Homo sapiens, UniProt Q8N5J4 1-248).
T1 sequence: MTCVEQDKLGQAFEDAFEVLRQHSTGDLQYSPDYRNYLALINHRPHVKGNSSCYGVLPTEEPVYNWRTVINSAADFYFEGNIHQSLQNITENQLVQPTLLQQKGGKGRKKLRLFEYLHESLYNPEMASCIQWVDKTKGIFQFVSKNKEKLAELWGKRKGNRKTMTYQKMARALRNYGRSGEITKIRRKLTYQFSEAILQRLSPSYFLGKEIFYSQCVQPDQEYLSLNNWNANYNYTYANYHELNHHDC
Nature of the assay: DAPPL (digital affinity profiling via proximity ligation, sequencing); 10 mM Tris-HCl pH 7.5, 50 mM NaCl, 1 mM DTT, 4% glycerol, room temperature, 30 min; GST-TFs on glutathione beads, 16-mer random dsDNA library, 0.1% formaldehyde crosslink after washing; high values mean tight binding. Particulars: protein: recombinant; tags: N-terminal GST; dsDNA, one strand shown. In outline:
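Sequencing on an Illumina NextSeq500 followed washing, crosslinking with 0.1% formaldehyde, proximity ligation (BsaI/T4 ligase, 1 h, 37 °C) and PCR amplification of pools that had been incubated for 30 min at room temperature with 200 nmole of a random double-stranded 16-mer DNA library in Tris/NaCl/DTT/glycerol buffer. Each pool held DNA-barcoded human transcription factors, expressed in yeast as GST fusions and captured on glutathione beads, plus a tag-only sample. Binding signal is a hexamer's read frequency for a factor divided by its frequency in the tag-only sample.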

For the sequence GTAAGC, the binding signal was 1.01 fold enrichment (6-mer frequency, TF over GST control).

For the origin of these results see article PMC7862700, “An all-to-all approach to the identification of sequence-specific readers for epigenetic DNA modifications on cytosine”.
